Results taken from PubChem BioAssay (EPA / NIEHS).
Inconclusive results are not listed. Calls of active or inactive are those of the source. Rule for the calls, unless noted: active = hit-call score of the fitted dose curve at least 0.9, where 1 is the maximum; inactive = score below 0.9.

How the values were obtained:
[1] = ATG_PBREM_CIS: Attagene CIS-FACTORIAL HepG2 Assay for human Phenobarbital-responsive Enhancer Module (PBREM) (AID 2282955); conditions: HepG2 PBREM cis-reporter, Attagene multiplexed transcription; actives raise or lower the signal
How it was run: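 Endogenous transcription factor activity was read from reporter transcripts in transiently transfected human HepG2 liver cells after 24 h dosing. RT-PCR products were fluorescently labelled, HpaI-cut and sized by capillary electrophoresis; activity fitted bidirectionally against DMSO baseline.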

[2] = biological target: Paired box protein Pax-6 (Homo sapiens) (UniProt P26367); assay: ATG_Pax6_CIS: Attagene CIS-FACTORIAL HepG2 Assay for human Paired Box 6 (PAX6) (AID 2282956); conditions: HepG2 CIS-FACTORIAL PAX6 reporter transcription, RNA readout; actives raise or lower the signal
How it was run: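 Read-out is reporter transcript level, measured by RT-PCR with fluorescent primer extension and capillary electrophoresis after 24 h dosing of transfected HepG2 cells. Activity in either direction fitted relative to DMSO control.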

[3] = ATG_PXRE_CIS: Attagene CIS-FACTORIAL HepG2 Assay for human Pregnane X Receptor Element (PXRE) (AID 2282957); conditions: HepG2 Attagene CIS-FACTORIAL PXRE reporter, mRNA; actives raise or lower the signal
How it was run: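 After a 24 h chemical incubation, total RNA from transfected HepG2 cells was reverse-transcribed and reporter cDNA amplified, FAM-labeled, HpaI-digested and sized by capillary electrophoresis. DMSO served as baseline for bidirectional curve fitting.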

[4] = ATG_PPRE_CIS: Attagene CIS-FACTORIAL HepG2 Assay for human Peroxisome Proliferator-activated Response Element (PPRE) (AID 2282958); conditions: HepG2 PPRE cis-element reporter, Attagene transcription factor profiling; actives raise or lower the signal
How it was run: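 Endogenous PPRE-driven transcription is measured in HepG2 cells carrying transfected multi-reporter constructs. Reporter transcripts are quantified by RT-PCR, HpaI digestion and capillary electrophoresis 24 h after dosing. DMSO baseline, bidirectional fit.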

[5] = ATG_RORE_CIS: Attagene CIS-FACTORIAL HepG2 Assay for human RAR-related Orphan Receptor Element (RORE) (AID 2282959); conditions: HepG2 Attagene cis-factorial RORE reporter, mRNA; actives raise or lower the signal
How it was run: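 RORE reporter transcripts reflecting endogenous factor activity were read after 24 h compound exposure of transfected HepG2 cells, using reverse transcription, PCR, fluorescent labelling and capillary electrophoresis sizing. Gain or loss fitted against DMSO.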

[6] = ATG_Sox_CIS: Attagene CIS-FACTORIAL HepG2 Assay for human SRY-box transcription factor (SOX) (AID 2282960); conditions: HepG2 Attagene cis-factorial SOX reporter, mRNA; actives raise or lower the signal
How it was run: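 Reporter transcripts, measured by RT-PCR and capillary electrophoresis of labelled fragments, report endogenous SOX transcription factor activity. Transiently transfected human HepG2 cells receive chemical for 24 h; changes in either direction are fitted relative to DMSO.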

[7] = biological target: Transcription factor Sp1 (Homo sapiens) (UniProt P08047); assay: ATG_Sp1_CIS: Attagene CIS-FACTORIAL HepG2 Assay for human Specificity Protein 1 (Sp1) (AID 2282961); conditions: HepG2 Sp1 cis-reporter transcription, actives raise or lower the signal
How it was run: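 Read-out is reporter transcript level, measured by RT-PCR and fluorescent capillary electrophoresis after 24 h chemical treatment. System: transiently transfected HepG2 cells reporting endogenous transcription factor activity; gain or loss fitted against DMSO baseline.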

[8] = ATG_SREBP_CIS: Attagene CIS-FACTORIAL HepG2 Assay for human Sterol Regulatory Element Binding (SREBP) (AID 2282962); conditions: HepG2 Attagene cis-factorial SREBP reporter, mRNA; actives raise or lower the signal
How it was run: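 Endogenous SREBP activity read as cis-element-driven reporter transcript in transiently transfected HepG2, 24 h post-dosing; quantified via RT-PCR plus capillary electrophoresis of fluorescent fragments. Gain or loss of signal fitted relative to DMSO baseline.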

[9] = biological target: Signal transducer and activator of transcription 3 (Homo sapiens) (UniProt P40763); assay: ATG_STAT3_CIS: Attagene CIS-FACTORIAL HepG2 Assay for human Signal Transducer and Activator of Transcription 3 (STAT3) (AID 2282963); conditions: HepG2, Attagene cis-factorial STAT3 reporter transcription; actives raise or lower the signal
How it was run: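 Cis-factorial format: endogenous transcription factors in HepG2 drive transfected reporter units. After 24 h treatment, reporter RNA was reverse-transcribed, amplified, FAM-labelled and HpaI-digested before CE analysis; activity scored in both directions against DMSO.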

[10] = ATG_TA_CIS: Attagene CIS-FACTORIAL HepG2 Assay for human TA Basal Promoter (AID 2282964); conditions: HepG2 Attagene CIS-factorial TA basal promoter reporter; actives raise or lower the signal
How it was run: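 HepG2 cells transiently transfected with multiplexed cis-promoter reporter units, dosed 24 h. Reporter mRNA measured by RT-PCR, 6-FAM labelling, HpaI digestion and capillary electrophoresis; bidirectional fit versus DMSO baseline, serving as background control.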

[11] = ATG_TCF_b_cat_CIS: Attagene CIS-FACTORIAL HepG2 Assay for human T-Cell-Factor with beta-catenin (TCF/b-cat) (AID 2282965); conditions: HepG2 TCF/beta-catenin cis-reporter transcription, actives raise or lower the signal
How it was run: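 Endogenous TCF/LEF activity read as reporter transcript level via RT-PCR and capillary electrophoresis fluorescence in transfected HepG2, 24 h exposure; gain or loss of signal fitted against DMSO controls.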

[12] = ATG_TAL_CIS: Attagene CIS-FACTORIAL HepG2 Assay for human TAL Basal Promoter (AID 2282966); conditions: HepG2 Attagene cis-factorial TAL promoter reporter; actives raise or lower the signal;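 note: background control endpoint measuring basal TAL promoter reporter mRNA not a specific factor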
How it was run: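 Basal-promoter background-control endpoint from a multiplexed HepG2 reporter panel. Cells were exposed 24 h, then reporter mRNA was read by RT-PCR/CE fluorescence and fitted in both directions relative to DMSO.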

[13] = ATG_TGFb_CIS: Attagene CIS-FACTORIAL HepG2 Assay for human Transforming Growth Factor (TGF) (AID 2282967); conditions: HepG2 Attagene CIS TGFb reporter, mRNA transcription; actives raise or lower the signal
How it was run: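 HepG2 cells transiently transfected with cis-promoter-driven multiplexed reporter units; 24 h compound exposure. Reporter mRNA measured by RT-PCR, 6-FAM labeling, HpaI digestion and capillary electrophoresis; bidirectional fit versus DMSO baseline.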

[14] = ATG_VDRE_CIS: Attagene CIS-FACTORIAL HepG2 Assay for human Vitamin D Receptor Element (VDRE) (AID 2282968); conditions: HepG2 VDRE cis-reporter transcription, actives raise or lower the signal
How it was run: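 Measures endogenous factor activity through cis-element-driven reporter transcripts in transiently transfected HepG2. Cells are treated 24 h; reporter mRNA is quantified by RT-PCR and capillary electrophoresis; fitting is bidirectional.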

[15] = biological target: Nuclear receptor subfamily 1 group I member 3 (Homo sapiens) (UniProt Q14994); assay: ATG_CAR_TRANS: Attagene TRANS-FACTORIAL HepG2 Assay for human Constitutive Androstane Receptor (CAR) (AID 2282969; active = hit-call score of the fitted dose curve at least 0.9, where 1 is the maximum;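 note: activators raise reporter mRNA above DMSO so AC50 marks induction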); conditions: HepG2 Attagene TRANS-FACTORIAL CAR reporter
How it was run: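 Signal is reporter mRNA induction relative to DMSO, measured 24 h after dosing by RT-PCR with fluorescent primer extension and capillary electrophoresis. Human HepG2 liver cells carried transiently transfected chimeric NR-Gal4/GAL4-UAS reporter constructs.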

[16] = biological target: Estrogen receptor (Homo sapiens) (UniProt P03372); assay: ATG_ERa_TRANS: Attagene TRANS-FACTORIAL HepG2 Assay for human Estrogen Receptor alpha (ERa) (AID 2282970; active = hit-call score of the fitted dose curve at least 0.9, where 1 is the maximum); conditions: HepG2 Attagene TRANS ERa GAL4 reporter, mRNA
How it was run: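 Gal4-fusion ERa transactivation, measured as reporter transcript level in transiently transfected HepG2 cells. Exposure 24 h; RT-PCR plus capillary electrophoresis with fluorescence detection.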

[17] = biological target: Steroid hormone receptor ERR1 (Homo sapiens) (UniProt P11474); assay: ATG_ERRa_TRANS: Attagene TRANS-FACTORIAL HepG2 Assay for human Estrogen-Related Receptor alpha (ERRa) (AID 2282971; active = hit-call score of the fitted dose curve at least 0.9, where 1 is the maximum); conditions: HepG2 Attagene TRANS reporter, ERRa transactivation
How it was run: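 HepG2 cells transiently transfected with GAL4-UAS reporter units and chimeric NR-Gal4 constructs; after 24 hour compound incubation, reporter mRNA quantified by RT-PCR, fluorescent labelling and capillary electrophoresis, gain of signal versus DMSO.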

[18] = biological target: X-box-binding protein 1 (Homo sapiens) (UniProt P17861); assay: ATG_Xbp1_CIS: Attagene CIS-FACTORIAL HepG2 Assay for human X-box Binding Protein 1 (XBP1) (AID 2282972); conditions: HepG2 XBP1 cis-element reporter, Attagene multiplex; actives raise or lower the signal
How it was run: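 Reporter transcripts were quantified by RT-PCR with fluorescent primer extension and capillary electrophoresis after 24 h chemical exposure. Cells: transiently transfected HepG2 carrying cis-regulated reporter constructs; data fitted bidirectionally relative to DMSO.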

[19] = ATG_M_19_TRANS: Attagene TRANS-FACTORIAL HepG2 Assay for M19 Transcription Factor (Internal Marker) (AID 2282974; active = hit-call score of the fitted dose curve at least 0.9, where 1 is the maximum); conditions: HepG2 Attagene TRANS-FACTORIAL M19 internal marker reporter
How it was run: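 Background-control readout: after 24 h chemical exposure of transfected HepG2 carrying GAL4-driven reporter units, RNA was reverse-transcribed, amplified, fluorescently labeled and sized by capillary electrophoresis; gain-of-signal fit against DMSO.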

[20] = biological target: Androgen receptor (Homo sapiens) (UniProt P10275); assay: ATG_AR_TRANS: Attagene TRANS-FACTORIAL HepG2 Assay for human Androgen Receptor (AR) (AID 2282973; active = hit-call score of the fitted dose curve at least 0.9, where 1 is the maximum); conditions: HepG2 Attagene TRANS-FACTORIAL AR reporter transcription
How it was run: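 HepG2 cells transiently transfected with AR-Gal4 chimera and GAL4-UAS reporter units; chemical exposure 24 h. Reporter mRNA quantified by RT-PCR with fluorescent labelling and capillary electrophoresis; gain-of-signal fitted against DMSO.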

Measured: AC50

Nuclear receptor subfamily 1 group I member 3 (Homo sapiens), sequence (Q14994 whole entry, looked up, the tested form may be a part): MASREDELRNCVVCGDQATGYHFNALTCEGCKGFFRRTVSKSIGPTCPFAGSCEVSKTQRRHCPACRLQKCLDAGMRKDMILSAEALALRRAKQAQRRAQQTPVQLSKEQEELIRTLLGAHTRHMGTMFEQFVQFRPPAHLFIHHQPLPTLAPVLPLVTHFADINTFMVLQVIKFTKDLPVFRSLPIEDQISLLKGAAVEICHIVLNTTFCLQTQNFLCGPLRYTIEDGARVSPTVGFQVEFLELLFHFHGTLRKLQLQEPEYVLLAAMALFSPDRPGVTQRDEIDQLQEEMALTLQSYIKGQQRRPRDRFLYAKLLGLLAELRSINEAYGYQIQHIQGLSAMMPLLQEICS
Estrogen receptor (Homo sapiens), sequence (P03372 whole entry, looked up, the tested form may be a part): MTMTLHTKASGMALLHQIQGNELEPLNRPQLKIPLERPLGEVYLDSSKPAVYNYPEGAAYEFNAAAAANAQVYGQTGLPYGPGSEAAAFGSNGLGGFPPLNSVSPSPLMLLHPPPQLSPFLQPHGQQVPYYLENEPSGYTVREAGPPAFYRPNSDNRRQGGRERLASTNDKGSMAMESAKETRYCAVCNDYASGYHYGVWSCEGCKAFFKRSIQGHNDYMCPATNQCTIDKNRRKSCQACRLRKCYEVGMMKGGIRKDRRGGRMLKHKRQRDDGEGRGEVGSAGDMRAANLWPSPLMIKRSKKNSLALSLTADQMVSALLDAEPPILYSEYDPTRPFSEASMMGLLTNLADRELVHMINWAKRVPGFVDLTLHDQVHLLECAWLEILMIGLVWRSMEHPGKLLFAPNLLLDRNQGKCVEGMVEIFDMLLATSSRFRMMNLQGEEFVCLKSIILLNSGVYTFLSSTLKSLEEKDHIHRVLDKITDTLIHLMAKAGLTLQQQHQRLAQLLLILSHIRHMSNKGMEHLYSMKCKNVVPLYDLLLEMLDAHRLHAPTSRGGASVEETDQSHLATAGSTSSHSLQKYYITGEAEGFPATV
Steroid hormone receptor ERR1 (Homo sapiens), sequence (P11474 whole entry, looked up, the tested form may be a part): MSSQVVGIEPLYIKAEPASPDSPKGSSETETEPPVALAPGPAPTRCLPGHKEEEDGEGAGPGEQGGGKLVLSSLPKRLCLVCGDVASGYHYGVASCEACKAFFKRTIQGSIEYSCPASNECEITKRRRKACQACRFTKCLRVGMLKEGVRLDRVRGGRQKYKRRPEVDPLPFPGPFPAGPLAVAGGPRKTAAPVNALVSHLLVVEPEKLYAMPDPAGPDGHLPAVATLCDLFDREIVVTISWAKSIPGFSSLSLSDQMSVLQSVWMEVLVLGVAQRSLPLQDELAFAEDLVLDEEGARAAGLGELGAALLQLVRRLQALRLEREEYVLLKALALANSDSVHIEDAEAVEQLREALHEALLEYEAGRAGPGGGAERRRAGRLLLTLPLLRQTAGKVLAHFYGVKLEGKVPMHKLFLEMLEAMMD
Signal transducer and activator of transcription 3 (Homo sapiens), sequence (P40763 whole entry, looked up): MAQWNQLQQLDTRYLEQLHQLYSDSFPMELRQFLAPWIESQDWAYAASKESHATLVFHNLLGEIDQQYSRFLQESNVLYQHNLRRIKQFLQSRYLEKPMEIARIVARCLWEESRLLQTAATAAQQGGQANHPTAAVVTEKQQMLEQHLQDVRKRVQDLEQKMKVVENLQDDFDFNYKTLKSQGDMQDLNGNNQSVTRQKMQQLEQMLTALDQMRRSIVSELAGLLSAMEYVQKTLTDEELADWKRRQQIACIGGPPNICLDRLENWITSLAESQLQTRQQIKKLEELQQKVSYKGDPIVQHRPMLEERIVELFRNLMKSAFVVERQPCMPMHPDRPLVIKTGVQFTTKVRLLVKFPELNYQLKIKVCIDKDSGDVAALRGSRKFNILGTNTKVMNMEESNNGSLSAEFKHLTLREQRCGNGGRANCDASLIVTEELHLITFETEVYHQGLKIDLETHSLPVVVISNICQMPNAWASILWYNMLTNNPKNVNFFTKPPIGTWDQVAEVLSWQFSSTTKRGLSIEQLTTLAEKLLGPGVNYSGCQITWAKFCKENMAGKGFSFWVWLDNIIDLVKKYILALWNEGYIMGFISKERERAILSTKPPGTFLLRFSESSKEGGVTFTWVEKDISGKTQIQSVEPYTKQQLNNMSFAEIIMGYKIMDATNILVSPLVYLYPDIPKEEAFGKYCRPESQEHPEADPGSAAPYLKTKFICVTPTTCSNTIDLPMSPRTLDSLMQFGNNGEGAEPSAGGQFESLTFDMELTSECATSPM
Transcription factor Sp1 (Homo sapiens), sequence (P08047 whole entry, looked up): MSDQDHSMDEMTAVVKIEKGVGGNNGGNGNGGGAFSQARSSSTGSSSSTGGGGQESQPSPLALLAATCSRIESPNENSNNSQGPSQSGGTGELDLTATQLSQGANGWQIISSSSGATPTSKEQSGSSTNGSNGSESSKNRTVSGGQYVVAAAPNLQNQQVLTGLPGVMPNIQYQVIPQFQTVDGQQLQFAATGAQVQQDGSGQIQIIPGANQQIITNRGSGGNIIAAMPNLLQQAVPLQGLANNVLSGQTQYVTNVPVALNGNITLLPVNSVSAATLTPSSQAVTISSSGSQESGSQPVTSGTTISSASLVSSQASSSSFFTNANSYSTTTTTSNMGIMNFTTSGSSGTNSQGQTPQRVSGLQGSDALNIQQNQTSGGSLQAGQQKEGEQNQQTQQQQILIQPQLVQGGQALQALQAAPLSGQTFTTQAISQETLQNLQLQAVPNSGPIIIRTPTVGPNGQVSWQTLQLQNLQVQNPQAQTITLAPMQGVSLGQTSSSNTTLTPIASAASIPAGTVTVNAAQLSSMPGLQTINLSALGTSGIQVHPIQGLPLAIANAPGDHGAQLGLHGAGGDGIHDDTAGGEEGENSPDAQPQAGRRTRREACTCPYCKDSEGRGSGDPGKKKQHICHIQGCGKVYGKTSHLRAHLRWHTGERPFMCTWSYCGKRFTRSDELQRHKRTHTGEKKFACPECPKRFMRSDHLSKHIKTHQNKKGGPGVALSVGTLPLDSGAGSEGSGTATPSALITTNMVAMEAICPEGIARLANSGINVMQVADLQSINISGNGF
Paired box protein Pax-6 (Homo sapiens), sequence (P26367 whole entry, looked up): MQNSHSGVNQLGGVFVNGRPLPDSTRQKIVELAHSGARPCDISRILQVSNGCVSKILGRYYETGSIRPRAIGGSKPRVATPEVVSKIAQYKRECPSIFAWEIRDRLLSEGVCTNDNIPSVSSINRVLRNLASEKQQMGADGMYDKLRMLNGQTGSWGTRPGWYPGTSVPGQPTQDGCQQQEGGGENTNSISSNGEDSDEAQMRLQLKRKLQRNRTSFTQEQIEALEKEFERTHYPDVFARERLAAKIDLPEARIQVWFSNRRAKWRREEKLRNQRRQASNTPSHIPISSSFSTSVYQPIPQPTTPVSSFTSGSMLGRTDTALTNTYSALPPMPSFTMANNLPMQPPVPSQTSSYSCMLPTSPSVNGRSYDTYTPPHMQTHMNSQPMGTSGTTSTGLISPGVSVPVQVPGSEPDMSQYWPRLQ
X-box-binding protein 1 (Homo sapiens), sequence (P17861 whole entry, looked up): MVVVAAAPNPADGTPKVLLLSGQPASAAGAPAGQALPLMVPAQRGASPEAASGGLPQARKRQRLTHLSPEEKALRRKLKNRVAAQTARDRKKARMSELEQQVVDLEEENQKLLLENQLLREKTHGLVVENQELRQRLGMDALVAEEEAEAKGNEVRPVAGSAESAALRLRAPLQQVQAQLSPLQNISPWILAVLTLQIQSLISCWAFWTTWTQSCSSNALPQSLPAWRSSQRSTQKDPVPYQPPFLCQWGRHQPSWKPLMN
Androgen receptor (Homo sapiens), sequence (P10275 whole entry, looked up, the tested form may be a part): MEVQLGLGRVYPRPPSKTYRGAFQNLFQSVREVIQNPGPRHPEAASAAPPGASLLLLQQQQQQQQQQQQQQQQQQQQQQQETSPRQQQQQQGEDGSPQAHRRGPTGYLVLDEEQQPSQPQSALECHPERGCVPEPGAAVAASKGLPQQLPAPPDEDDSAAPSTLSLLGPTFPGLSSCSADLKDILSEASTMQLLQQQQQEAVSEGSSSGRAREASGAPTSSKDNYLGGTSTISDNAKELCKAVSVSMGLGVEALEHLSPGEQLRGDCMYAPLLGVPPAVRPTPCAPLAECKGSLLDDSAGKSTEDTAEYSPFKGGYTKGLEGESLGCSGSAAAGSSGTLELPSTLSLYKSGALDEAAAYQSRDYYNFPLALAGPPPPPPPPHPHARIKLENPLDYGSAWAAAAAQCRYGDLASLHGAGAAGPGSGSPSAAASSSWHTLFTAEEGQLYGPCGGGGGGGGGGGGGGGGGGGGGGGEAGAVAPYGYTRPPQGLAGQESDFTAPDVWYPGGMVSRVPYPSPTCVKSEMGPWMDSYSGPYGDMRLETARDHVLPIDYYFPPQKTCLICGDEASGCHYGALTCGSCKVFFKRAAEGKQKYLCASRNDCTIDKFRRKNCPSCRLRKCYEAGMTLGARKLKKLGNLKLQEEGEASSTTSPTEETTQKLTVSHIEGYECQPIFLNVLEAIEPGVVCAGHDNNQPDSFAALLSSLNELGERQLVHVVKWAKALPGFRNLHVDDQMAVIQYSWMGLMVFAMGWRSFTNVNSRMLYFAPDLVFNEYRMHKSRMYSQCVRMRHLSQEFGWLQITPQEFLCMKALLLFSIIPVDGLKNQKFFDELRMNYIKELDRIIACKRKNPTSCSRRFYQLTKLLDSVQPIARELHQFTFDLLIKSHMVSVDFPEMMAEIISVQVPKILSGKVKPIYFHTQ

COC(=O)N(OC)c1ccccc1COc1ccn(-c2ccc(Cl)cc2)n1
active: [1] 1.67 µM | [3] 1.28 µM | [4] 0.343 µM | [5] 2.2 µM | [14] 1.35 µM
not listed: [19] | [20]
inactive: all other assays above

CC(C)C1(C)N=C(c2nc3ccccc3cc2C(=O)O)NC1=O (stereo not given)
active: [3] 11.1 µM
not listed: [6] | [19] | [20]
inactive: all other assays above

CCCCC(CC)COC(=O)c1ccccc1C(=O)OCC(CC)CCCC (stereo not given)
active: [3] 9.84 µM | [4] 17.5 µM
not listed: [17] | [20]
inactive: all other assays above

CN(C)C(=S)SSC(=S)N(C)C
not listed: [15] | [17]
inactive: all other assays above

N#Cc1cc(Br)c(O)c(Br)c1
active: [3] 18.4 µM | [4] 21.1 µM | [5] 50 µM | [18] 31.6 µM
not listed: [6] | [14] | [15] | [20]
inactive: all other assays above

N#CC(CCc1ccc(Cl)cc1)(Cn1cncn1)c1ccccc1 (stereo not given)
active: [3] 1.5 µM | [8] 8.22 µM | [10] 16.9 µM
not listed: [6] | [15]
inactive: all other assays above

CCCCNC(=O)n1c(NC(=O)OC)nc2ccccc21
not listed: [4] | [6] | [17] | [19] | [20]
inactive: all other assays above
